Unmarked numbers belong to inactive results. Calls of active or inactive are those of the source.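 How the source made its calls: active means normalized viability below 100% at a tested concentration; inactive means the rest.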

The test can be described thus: drug combination growth inhibition, ovarian cancer – cell-based, oncology-focused library, rucaparib conditional, profiling panel (AID 1508598). The conditions noted are these: patient-derived ovarian cancer cells, CellTiter-Glo viability, 144 h; at 0.0781 µM; OCI-C5x cells; with rucaparib 10 µM; stronger effect = lower value; 100% = cells with rucaparib alone. In general terms: In ATP-based viability assays light output follows the ATP content of the culture.
As to `N[C@@H]1CCCN(c2c(/C=C3\SC(=O)NC3=O)cccc2-c2ccccc2)C1`, the viability (usually a read-out of living cells in per cent, often relative to untreated cells) was 108%.
Then `C[C@@H]1C[C@H]2[C@@H]3CCC4=CC(=O)C=C[C@]4(C)[C@]3(F)[C@H](O)C[C@]2(C)[C@]1(O)C(=O)CO`, with 108%; and `Cc1cc2c(C(=O)NC[C@H](C)c3ccccc3)c(O)c(O)cc2c(O)c1-c1c(C)cc2c(C(=O)NC[C@H](C)c3ccccc3)c(O)c(O)cc2c1O`, with 122%; and `Nc1nc(F)nc2c1ncn2[C@H]1O[C@H](CO)[C@@H](O)[C@@H]1O`, with 106%.
As for `COc1cccc2c1C(=O)c1c(O)c3c(c(O)c1C2=O)C[C@@](O)(C(=O)CO)C[C@H]3O[C@H]1C[C@H](N)[C@@H](O)[C@H](C)O1`, the figure is 103%.
Then `C=C1/C(=C/C=C2\CCC[C@@]3(C)[C@H]2CC[C@H]3[C@H](C)/C=C/[C@@H](C)C(C)C)C[C@H](O)C[C@@H]1O`, with 97.1% (active); and `CO[C@H]1C[C@H]2CC[C@@H](C)[C@@](O)(O2)C(=O)C(=O)N2CCCC[C@H]2C(=O)O[C@H]([C@H](C)C[C@@H]2CC[C@H](OP(C)(C)=O)[C@H](OC)C2)CC(=O)[C@H](C)/C=C(\C)[C@@H](O)[C@@H](OC)C(=O)[C@H](C)C[C@H](C)/C=C/C=C/C=C/1C`, with 103%.
For `C=CCNC1=C2C[C@@H](C)C[C@H](OC)[C@H](O)[C@@H](C)/C=C(\C)[C@H](OC(N)=O)[C@@H](OC)/C=C\C=C(\C)C(=O)NC(=CC1=O)C2=O`, the viability is 133%.
For `CC[C@]1(O)C[C@@H]2CN(CCc3c([nH]c4ccccc34)[C@@](C(=O)OC)(c3cc4c(cc3OC)N(C=O)[C@@H]3C45CCN4CC=C[C@](CC)([C@H]45)[C@H](OC(C)=O)[C@]3(O)C(=O)OC)C2)C1` (stereo partly drawn), the viability was 45.1% (active).
As for `COc1cccc2c1C(=O)c1c(O)c3c(c(O)c1C2=O)C[C@@](O)(C(C)=O)C[C@H]3O[C@H]1C[C@H](N)[C@H](O)[C@H](C)O1`, the figure is 180%.
For `CCOc1ccc(Cc2cc([C@@H]3O[C@H](CO)[C@@H](O)[C@H](O)[C@@H]3O)ccc2Cl)cc1`, the viability was 111%.
For the compound `CC(=O)[C@]1(O)Cc2c(O)c3c(c(O)c2[C@H](O[C@H]2C[C@H](N)[C@H](O)[C@H](C)O2)C1)C(=O)c1ccccc1C3=O`, the viability was 82.5% (active).
Then `CCC1=CC2CN(C1)Cc1c([nH]c3ccccc13)[C@@](C(=O)OC)(c1cc3c(cc1OC)N(C)[C@H]1[C@@](O)(C(=O)OC)[C@H](OC(C)=O)[C@]4(CC)C=CCN5CC[C@@]31[C@H]54)C2` (stereo partly drawn), with 40.3% (active).
As for `CC(=O)O[C@H]1C(=O)[C@@]2(C)C([C@H](OC(=O)c3ccccc3)[C@]3(O)C[C@H](OC(=O)[C@H](O)[C@@H](NC(=O)c4ccccc4)c4ccccc4)C(C)=C1C3(C)C)[C@]1(OC(C)=O)CO[C@@H]1C[C@H]2O` (stereo partly drawn), the viability was 34.2% (active).
For `CO[C@H]1C[C@H]2CC[C@@H](C)[C@@](O)(O2)C(=O)C(=O)N2CCCC[C@H]2C(=O)O[C@H]([C@H](C)C[C@@H]2CC[C@H](OC(=O)C(C)(CO)CO)[C@H](OC)C2)CC(=O)[C@H](C)/C=C(\C)[C@@H](O)[C@@H](OC)C(=O)[C@H](C)C[C@H](C)/C=C/C=C/C=C/1C`, the viability was 93.3% (active).
Then `CO[C@H]1/C=C\C=C(\C)C(=O)NC2=CC(=O)C(NCCN(C)C)=C(C[C@@H](C)C[C@H](OC)[C@H](O)[C@@H](C)/C=C(\C)[C@@H]1OC(N)=O)C2=O`, with 91.8% (active); and `CC(C)(C(=O)NCC(F)(F)C(F)(F)F)C(=O)N[C@H]1C(=O)Nc2ccccc2-c2ccccc21`, with 119%; and `CC1(C)O[C@@H]2C[C@H]3[C@@H]4CCC5=CC(=O)C=C[C@]5(C)[C@]4(F)[C@H](O)C[C@]3(C)[C@@]2(C(=O)CO)O1`, with 108%.

Source of the values: PubChem BioAssay.
